High-throughput results as filed in PubChem.
HT1080 IDH1KD tx: toxicity to HT-1080 IDH1 knockdown cells (counter line) | AID 686971 | Potency, µM (top dose mostly 46.1 µM), usual class: cytotoxic | hit rate 2% among 360,000 | HT-1080 IDH1 knockdown viability, ATP luminescence, 48 h
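CellTiter-Glo luminescence after 48 h compound exposure at 37 degrees C of IDH1-knockdown HT-1080 cells in 5% FBS RPMI. %Activity scaled between DMSO wells and cell-free media wells, with curves fitted and assigned curve classes.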
SW480 rereplic: DNA re-replication induction in SW480 cells; SW480 DNA re-replication, Hoechst DNA content imaging, 48 h; Potency, µM (titrated, usually from 46.1 µM), actives largely listed as activators; hit rate 1.8% among 340,000; AID 624297; further: nearly all actives have a fitted effect of over 55% in size
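Image-based DNA-content assay: after two days of treatment, nuclei were labelled with the DNA dye Hoechst and imaged, and hits were compounds raising the count of nuclei showing high fluorescence intensity.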
MCF10A rerep: induces DNA re-replication in MCF 10a normal breast cells. AID 624296. hit rate 2.9% among 350,000. Potency, µM (top dose mostly 46.1 µM), actives largely listed as activators. MCF 10A DNA re-replication, Hoechst nuclear intensity, 48 h; further: nearly all actives have a fitted effect of over 50% in size
KB-3-1 tox: kills parental KB-3-1 adenocarcinoma cells | Potency, µM (doses to about 46.1 µM), actives largely listed as cytotoxic | KB-3-1 viability, CellTiter-Glo ATP luminescence, 72 h | AID 1347075 | hit rate 1.4% among 400,000; further: nearly all actives have a fitted effect of over 60% in size
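Multi-concentration cytotoxicity screen in KB-3-1 cells grown in DMEM lacking phenol red with 10% FBS. After 72 h at 37 °C with compound, ATP-dependent luminescence was recorded.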
HT1080-NT tox: kills 2HG-producing HT-1080-NT fibrosarcoma cells. HT-1080-NT fibrosarcoma viability, CellTiter-Glo ATP luminescence, 48 h. Potency, µM (series often up to 46.1 µM), actives largely listed as cytotoxic. hit rate 1.6% among 360,000. AID 686970;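 further: NT is the 2HG producing partner of a matched IDH1 knockdown line; nearly all actives have a fitted effect of over 55% in size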
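HT-1080-NT; 750 cells/well; 5% FBS RPMI; 48 h compound, 37 degrees C; CellTiter-Glo luminescence; curve fitting and curve-class assignment.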
KB-V1 MDR tox: KB-V1 MDR subline cytotoxicity; hit rate 3.4% among 400,000; AID 1347076; KB-V1 MDR cells viability, CellTiter-Glo, 72 h; Potency, µM (doses to about 46.1 µM), usual class: cytotoxic; further: nearly all actives have a fitted effect of over 60% in size
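Potencies derive from concentration-effect curves fitted to normalized luminescence (CellTiter-Glo) of KB-V1 cells treated for 72 h at 37 degrees C in phenol-red-free DMEM containing 10% FBS.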
Of the large screens only hits and unclear results are named; the others gave an inactive call; ! = a repeat was not active. The list is not random: actives were taken first. Their share in the collection is about 7.9%. The call rests on the fitted dose curve; in most records, active means well fitted curve in the direction sought with a large enough effect; inconclusive means small, poorly fitted or top-dose-only effect, or another doubt; inactive means no such curve, though single readings can be large; an effect the other way counts as inactive or inconclusive.

COc1cc(OC)c(/C=C/c2cc3ccccc3c[n+]2C)c(OC)c1	KB-3-1 tox 0.92µM (no result: HT1080 IDH1KD tx, SW480 rereplic, MCF10A rerep, HT1080-NT tox)
COc1ccc(-c2ccc3c(c2)c(-c2cccs2)c(-c2cc(OC)cc(OC)c2)n3C)cc1	none
O=C(O)c1cnccn1	none
CCNC(=O)NS(=O)(=O)c1cnccc1Nc1cccc(Cl)c1	SW480 rereplic 29.1µM
Cc1cc(C)c(C#N)c(Sc2nc(C)c([N+](=O)[O-])c(C)c2C#N)n1	HT1080 IDH1KD tx 4.61µM, KB-3-1 tox inconclusive, HT1080-NT tox 16.4µM (no result: SW480 rereplic, MCF10A rerep)
Cc1cccc(-c2noc(CN(C(=O)c3ccc4c(c3)OCO4)C(C)C)n2)c1	none
O=c1[nH]cnc2c1ccn2C1OC(CO)C(O)C1O (stereo not given)	MCF10A rerep 2.1µM, KB-3-1 tox 15µM, KB-V1 MDR tox 16µM (no result: HT1080 IDH1KD tx, HT1080-NT tox)
CC[N+](CC)(CC)CCOc1ccc(/C=C/c2ccccc2)cc1	HT1080 IDH1KD tx 16µM, KB-3-1 tox inconclusive, HT1080-NT tox inconclusive
COc1ccc(/C=C\C(=O)CC(O)(c2ccccc2)C(F)(F)F)cc1 (stereo not given)	HT1080 IDH1KD tx 11.2µM, HT1080-NT tox inconclusive, KB-V1 MDR tox inconclusive
COc1ccc(S(=O)(=O)N2CCC(C(=O)N3CCN(C)CC3)CC2)cc1OC	none
CCc1ccc(NC(=O)C(=O)NCC(c2cccnc2)N2CCc3ccccc3C2)cc1 (stereo not given)	KB-V1 MDR tox inconclusive (no result: HT1080 IDH1KD tx, SW480 rereplic, MCF10A rerep, HT1080-NT tox)
COc1cc(OC)c(/C=C/c2ccccn2)c(OC)c1	KB-3-1 tox 5.2µM (no result: HT1080 IDH1KD tx, SW480 rereplic, MCF10A rerep, HT1080-NT tox)
CC(=O)NC(c1ccc(C)cc1)c1cc([N+](=O)[O-])c2cccnc2c1O (stereo not given)	HT1080 IDH1KD tx inconclusive, KB-3-1 tox inconclusive, HT1080-NT tox inconclusive, KB-V1 MDR tox inconclusive
Cc1ccccc1-c1nnc(SC(C)C(=O)NC2CCCC2)o1 (stereo not given)	KB-V1 MDR tox 20.6µM
COc1ccccc1-n1c(N)c(C(=O)NCC2CCCO2)c2nc3ccccc3nc21 (stereo not given)	SW480 rereplic 11µM, MCF10A rerep inconclusive
Cc1cc(OCCOc2cccc3cccnc23)cc(C)c1Cl	HT1080 IDH1KD tx inconclusive, MCF10A rerep 23µM, HT1080-NT tox inconclusive
O=C(OC(C(=O)Nc1ccc(Cl)cc1C(F)(F)F)c1ccccc1)c1c(Cl)cccc1Cl (stereo not given)	MCF10A rerep 5.8µM, KB-3-1 tox inconclusive
Cc1cc(C)nc(N2CCCC(C(=O)NCc3cccs3)C2)n1 (stereo not given)	KB-V1 MDR tox 16µM
CCOc1ccc(CN2C(=O)c3ccccc3Sc3ccc(C(=O)NCCCN4CCOCC4)cc32)cc1	HT1080 IDH1KD tx inconclusive, SW480 rereplic inconclusive, MCF10A rerep 21µM, KB-3-1 tox 18µM!, HT1080-NT tox inconclusive, KB-V1 MDR tox inconclusive
COc1ccc(NC(=O)CSc2nnc(Cn3c(=O)sc4ccccc43)n2C)cc1	none
CC(=O)Nc1cccc(NC(=O)CSc2ncc(-c3ccc(Cl)cc3)n2Cc2ccco2)c1	HT1080 IDH1KD tx inconclusive, MCF10A rerep 16µM, KB-3-1 tox inconclusive, HT1080-NT tox inconclusive, KB-V1 MDR tox inconclusive
Cc1ccc(Cl)cc1NC1=C/C(=N\S(=O)(=O)c2cccs2)c2ccccc2C1=O	HT1080 IDH1KD tx 4.6µM, SW480 rereplic 2.9µM, MCF10A rerep 0.65µM, KB-3-1 tox 3.3µM!, HT1080-NT tox 3.7µM, KB-V1 MDR tox 9.2µM!
CCC(=O)N1CCc2cc(S(=O)(=O)CCC(=O)NCCc3ccc(S(N)(=O)=O)cc3)ccc21	HT1080-NT tox inconclusive
CC[C@]12c3[nH]c4cc(CCC(=O)N(C)C)ccc4c3CCN1C(=O)[C@@H](CC(=O)NCCN1CCOCC1)C[C@@H]2C(=O)N1CCN(C(=O)c2ccco2)CC1	MCF10A rerep inconclusive
O=C(COC(=O)/C=C/c1ccccc1)Nc1nnc(-c2ccccc2)o1	MCF10A rerep inconclusive
O=C(N/N=C/c1ccccn1)c1cc(-c2ccc(Br)s2)[nH]n1	HT1080 IDH1KD tx inconclusive, MCF10A rerep inconclusive, HT1080-NT tox inconclusive
COc1ccc(NS(=O)(=O)c2ccc3[nH]c4c(c3c2)CCCCCC4)cc1	none (no result: HT1080 IDH1KD tx, SW480 rereplic, MCF10A rerep, HT1080-NT tox)
O=C(CSc1cccc2cccnc12)N1CCCC1	SW480 rereplic inconclusive, MCF10A rerep 11.6µM, KB-3-1 tox 7.31µM, HT1080-NT tox 7.31µM
O=C1/C(=C/c2ccccc2)SC(=S)N1C1CCS(=O)(=O)C1 (stereo not given)	MCF10A rerep inconclusive, KB-3-1 tox inconclusive
O=C(/C=C/c1ccc2c(c1)OCCCO2)c1ccc2ccccc2c1O	HT1080 IDH1KD tx inconclusive, MCF10A rerep 18.4µM, KB-V1 MDR tox inconclusive
COCCn1c(C)cc(C(=O)COc2ccc(C)nc2[N+](=O)[O-])c1C	SW480 rereplic inconclusive, MCF10A rerep inconclusive
C/C(=N\NS(=O)(=O)c1ccccc1)c1ccc2c(c1)OCO2	none
CCCC(=O)NC(c1ccc(N(C)C)cc1)c1ccc2cccnc2c1O (stereo not given)	HT1080 IDH1KD tx inconclusive, SW480 rereplic inconclusive, MCF10A rerep inconclusive, KB-3-1 tox inconclusive, HT1080-NT tox inconclusive
C=CCNC(=O)c1onc(CSc2ccc(C)c(C)c2)c1C(=O)O	HT1080 IDH1KD tx inconclusive
Cc1cccc2cc(CN(Cc3nnnn3C3CCCCC3)C3CCCC3)c3nnnn3c12	KB-3-1 tox inconclusive, KB-V1 MDR tox 20.6µM
C[C@](N)(Cc1ccc(O)c(O)c1)C(=O)O	SW480 rereplic 2.8µM!
CN(C)CCCN(C(=O)c1ccc2c(c1)OCCO2)c1nc2cc3c(cc2s1)OCO3	SW480 rereplic inconclusive
Cc1nc2nc(SCC(=O)N3CCOCC3)nn2c(C)c1Cc1c(F)cccc1Cl	none
Cc1ccc(Cl)cc1NC(=O)CC(O)(C(F)(F)F)C(F)(F)F	HT1080 IDH1KD tx inconclusive, SW480 rereplic 18.4µM, KB-3-1 tox inconclusive, HT1080-NT tox 20µM, KB-V1 MDR tox 20.6µM
C/C=C/c1ccc(OCCCCOc2ccc(OC)cc2)c(OC)c1	none
COc1ccc(NC(=O)C(NC(=O)Cc2cccs2)c2ccc(C)cc2)cc1 (stereo not given)	MCF10A rerep inconclusive
COc1ccccc1N(C)c1cc2c(c3c1ccn3C)C1CCC2O1 (stereo not given)	HT1080 IDH1KD tx inconclusive, KB-3-1 tox inconclusive, HT1080-NT tox 23µM (no result: SW480 rereplic, MCF10A rerep)
CCOC(=O)C1CCN(Cc2cc(Cl)c3ccccc3c2O)CC1	HT1080 IDH1KD tx 25.9µM, SW480 rereplic inconclusive, MCF10A rerep 18.4µM, HT1080-NT tox inconclusive
O=C(/C=C/c1ccc2c(c1)OCO2)Nc1nncs1	HT1080 IDH1KD tx 1µM, MCF10A rerep inconclusive, KB-3-1 tox 5.8µM, HT1080-NT tox inconclusive
CCc1ccc(NC(=O)N(CCCN2CCOCC2)Cc2cccs2)cc1	none
Cc1ccc(C)n1-c1ccccc1N1CCCCC1	none
CC1CCN(S(=O)(=O)c2ccc3nc(-c4ccccn4)cc(C(=O)NCCN(C)Cc4ccccc4)c3c2)CC1	MCF10A rerep 0.73µM, KB-3-1 tox inconclusive
O=C(CCS(=O)(=O)Cc1ccccc1)Nc1ncc([N+](=O)[O-])s1	HT1080 IDH1KD tx 18µM, SW480 rereplic 23µM, MCF10A rerep inconclusive
